Data reported in PubChem BioAssay AID463195 (Sanford-Burnham Center for Chemical Genomics, 2010).
Among all 330,000 compounds or so, about 4,600 (1.4%) were called active. Only a selection was taken, and actives are over-represented in it overall. A number with no mark means an inactive call.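 The calls were made as follows: active = inhibition of 40% or more at the single tested concentration; inactive = the rest.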

experiment: growth inhibitors of isogenic TIM10 control yeast, primary screen, counter-screen for tim10-1 yeast inhibitor project, luminescence, uHTS (AID 463195);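 also: wild-type TIM10 isogenic control strain grown at permissive 25 °C; 0% = DMSO yeast wells and 100% = minimal medium wells without yeast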; conditions: S. cerevisiae TIM10 strain growth, BacTiter-Glo luminescence, 24 h; at 10 µM; active compounds read high

| Compound | inhibition |
| --- | --- |
| O=c1c2ccccc2nc(-c2ccc(Cl)cc2Cl)n1-c1ccncc1 | 18.8% |
| CCc1cccc2c(C#N)cn(CC(=O)N3CCOCC3)c12 | 9.92% |
| COc1ccc(CCn2c(O)c(C=NC3CC3)c(=O)[nH]c2=O)cc1OC | 0.042% |
| CCN(CC)CCOC(=O)c1cc2cc(COC)ccc2o1 | -10.2% |
| CC(=O)Cc1ccc(OC(C)C)cc1 | -13.5% |
| CC(C)CN1CCN(Cc2ccccc2C(F)(F)F)CC1CCO (stereo not given) | -6.36% |
| CC[C@H]1CC2CN3CCc4c([nH]c5ccccc45)C(C(=O)OC)(C2)C13 (stereo not given in full) | -1.49% |
| Cn1c(C(=O)N2CCC(C(=O)N3CCC4(CC3)OCCO4)CC2)cc2sccc21 | 1.3% |
| Cc1cccc(NC(=O)N2CC3CC(C2)c2cccc(=O)n2C3)c1 (stereo not given) | -9.99% |
| COC(=O)C1=C(c2ccccc2)C[C@@H]2CC[C@H]1N2C(=O)N1CCCCC1 | 28.7% |
| O=c1c2ccccc2nc(-c2ccccc2)n1-c1ccccn1 | 9.32% |
| Cc1c(C(=O)O)cccc1-n1c(C)cc(/C=C2\C(=O)NC(=O)N(c3ccc4c(c3)OCO4)C2=O)c1C | -7.16% |
| C=CC12CN(C)[C@@H]3C4CO[C@H](C[C@H]41)[C@]1(C(=O)Nc4ccccc41)[C@@H]32 (stereo not given in full) | -2.08% |
| COc1cccc(N2C(=O)NC(=O)/C(=C\c3ccc([N+](=O)[O-])s3)C2=O)c1 | 78.4% (active) |
| C/C(=N/O)c1ccc2ccc3ccccc3c2c1 | 40.7% (active) |
| CC(C(=O)Nc1ccc(Cl)cc1Cl)N1CC=C(c2ccccc2)CC1 (stereo not given) | 15.3% |
| O=[N+]([O-])c1cnc2ccc3ccccc3c2c1 | -22.9% |
| CCN1c2nc3c(C)cccn3c(=O)c2CC2(C(=O)N(C)C(=O)N(C)C2=O)C1C (stereo not given) | 5.19% |
| Cc1ccc(-c2nc3ccccc3c(=O)n2-c2ccc(Br)cn2)cc1 | 43.5% (active) |
| O=C1NC(=O)N(c2ccccc2)C(=O)/C1=C/c1ccc([N+](=O)[O-])s1 | 85.5% (active) |
| O=c1c2ccccc2nc(-c2ccco2)n1-c1ccc(Br)cn1 | 5.95% |
| Cc1cc2ccccn2c1C(C[N+](=O)[O-])c1c(F)cccc1Cl (stereo not given) | 52.7% (active) |
| CCCCCn1c(=O)c(C(=O)Nc2c(C)n(C)n(-c3ccccc3)c2=O)c(O)c2ccccc21 | 24.7% |
| COc1ccc(N2C(=O)/C(=C/c3ccco3)C(=O)NC2=S)cc1 | -0.32% |
| C/C(CCc1c[nH]c2ccccc12)=N\O | 6.37% |
